Pf growth 96h: P. falciparum growth inhibition at 96 hours; 320,000 tested, 6.9% active; P. falciparum luciferase reporter growth, 96 h; Potency, µM (titrated, usually from 28.7 µM), for inactives: at the top dose activity change, negative = inhibition, usual class: inhibitors; AID 504834; further: on the % scale 0 is the no-effect control and ±100 the full control effect
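Plates of compound plus infected erythrocytes (2% hematocrit, 0.05% parasitemia final) incubate 96 hours, 37 C, 5% CO2. Detection reagent added; reduced luminescence from the parasites' luciferase reporter flags inhibition.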
AMA1-RON2 inh: disrupts binding of P. falciparum AMA1 to RON2. AID 720542. Potency, µM (titrated, usually from 58.2 µM), for inactives: at the top dose activity change, negative = inhibition, actives largely listed as inhibitors. 360,000 tested, 0.2% active. AlphaScreen AMA1-biotinylated RON2 peptide binding;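 further: 0% = vehicle wells and -100% = peptide control; nearly all actives have a fitted effect of over 45% in size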
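AMA1 (3D7) with his tag at 25 nM final met compounds first, then biotinylated RON2 peptide at 25 nM; detection used donor plus acceptor beads, 10 µg/mL apiece, read by AlphaScreen after 30 min at room temperature.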
Sm TGR inh: inhibitors of Schistosoma mansoni thioredoxin glutathione reductase; Q962Y6; purified TGR, DTNB reduction, TNB absorbance 405 nm; Potency, µM (doses to about 114 µM), inactives show at the highest dose activity change, negative = inhibition, hits mostly inhibitors; 360,000 tested, 3% active; AID 485364; further: on the % scale 0 is the no-effect control and ±100 the full control effect; nearly all actives have a fitted effect of over 60% in size
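Kinetic colorimetric format: TGR-catalysed, NADPH-driven DTNB reduction monitored via TNB absorbance. Enzyme dispensed at 20 nM; compound exposure 15 min at room temperature before reaction start.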
Pf growth 48h: P. falciparum growth inhibition at 48 hours (one generation); P. falciparum luciferase growth in erythrocytes, 48 h; Potency, µM (doses to about 28.7 µM), inactives show top-dose activity change, negative = inhibition, usual class: inhibitors; 310,000 tested, 5.9% active; AID 504832; further: on the % scale 0 is the no-effect control and ±100 the full control effect
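First compound was added to culture medium, then infected red cells at 0.1% parasitemia and 2% hematocrit (final). After incubation at 37 C under 5% CO2, luciferase detection reagent was dispensed and light output recorded.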
NS1 function inh: inhibitors of influenza NS1 protein function; 270,000 tested, 0.4% active; Potency, µM (series often up to 46.1 µM), for the others: top-dose activity, positive = more growth; AID 2326; calls by dose curve; further: actives are rising curves; nearly all actives have a fitted effect of over 50% in size
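S. cerevisiae expressing influenza A NS1, grown in glucose, washed, then diluted 1:100 into pH 6.0 -URA galactose medium with 23 nl compound. Growth recovery read as OD600; NS1-free strain serves as control.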
The depositor's hits bear a star; [ ] = remark or other dose. Hits are enriched below; roughly 11% of the tested compounds scored in any of these assays. Unless noted, the call rests on the fitted dose curve; in most records, active means well fitted curve in the direction sought with a large enough effect; inconclusive means small, poorly fitted or top-dose-only effect, or another doubt; inactive means no such curve, though single readings can be large; an effect the other way counts as inactive or inconclusive. Potency means the concentration at half of the fitted maximal effect.

`O=C(CC1C(=O)NCCN1Cc1ccccn1)NCCc1ccccc1F` (centres undefined) gave Pf growth 96h inconclusive, AMA1-RON2 inh -0.1%, Sm TGR inh inconclusive, Pf growth 48h 4.65µM* and NS1 function inh -0.5%.
`COc1ccc(S(=O)(=O)N2CCN(CC(=O)Nc3cccc(OC)c3)CC2)cc1` gave Pf growth 96h 13.1µM*, AMA1-RON2 inh 0.4%, Sm TGR inh -2.4%, Pf growth 48h -12.1% and NS1 function inh -28.5%.
`CC(OC(=O)c1cnc(Cl)c(Cl)c1)C(=O)NCc1ccccc1` (centres undefined) gave Pf growth 96h 1.9%, AMA1-RON2 inh 7.8%, Sm TGR inh 3.8% and Pf growth 48h -18.1%.
For Cc1cc(NC(=O)Nc2nc3c(s2)CCCCCC3)ccc1Br the results were Sm TGR inh -5.4%.
`COc1ccccc1N(Cc1cc(=O)[nH]c2ccccc12)C(=O)c1cccc([N+](=O)[O-])c1` gave Pf growth 96h inconclusive, AMA1-RON2 inh 6.1%, Sm TGR inh -9.4%, Pf growth 48h inconclusive and NS1 function inh 0.3%.
Cc1ccc(N(CC(=O)NCCc2ccccc2)S(=O)(=O)N(C)C)cc1 was read as Sm TGR inh -3.2%.
`CCC1CCCCN1C(=O)COc1ccc(N(C)S(=O)(=O)c2ccc(C)cc2)cc1` (centres undefined) gave Pf growth 96h inconclusive, AMA1-RON2 inh 72.2%, Sm TGR inh -4.9%, Pf growth 48h inconclusive and NS1 function inh -31.6%.
Screening COc1ccc(C(=O)C[n+]2ccc3c(c2)nc(-c2ccccc2)n3C)cc1 returned Pf growth 96h 32.9%, AMA1-RON2 inh 10.8%, Sm TGR inh 5.3%, Pf growth 48h 2.33µM* and NS1 function inh 12.5%.
`COc1ccc(S(=O)(=O)N(C)Cc2ccc3c(c2)OCCO3)cc1` gave Pf growth 96h 17.9%, AMA1-RON2 inh -2.5%, Sm TGR inh -2.1% and Pf growth 48h 1.1%.
`Cc1ccc2c(c1)c1c3n2CCN(C(=O)Cn2c(-c4ccccc4)noc2=O)C3CCC1` (centres undefined) gave Pf growth 96h 9.28µM*, AMA1-RON2 inh -17.7%, Sm TGR inh -6.8%, Pf growth 48h 0.185µM* and NS1 function inh inconclusive.
CCCCCCSc1cc(-c2nc3cnccn3c2NCCCC)ccc1OC was read as AMA1-RON2 inh 17.8%.
Screening O=C(CCCC1=NS(=O)(=O)c2ccccc2N1)N1CCN(c2ccc([N+](=O)[O-])cc2)CC1 returned Pf growth 96h inconclusive, AMA1-RON2 inh -10.7%, Sm TGR inh -11.8%, Pf growth 48h 8.28µM* and NS1 function inh 2.1%.
CC(=O)NC(c1ccco1)c1cc(Cl)c2ccc(N3CCCCC3)nc2c1O (centres undefined) was read as Pf growth 96h -22.5%, Sm TGR inh 10µM* and Pf growth 48h -26.2%.
COc1cccc(-c2cccc(NC(=O)C3CCN(Cc4ccc(C)o4)CC3)c2)c1 was read as Pf growth 96h -32.5%, AMA1-RON2 inh -13.7%, Sm TGR inh 50.1µM*, Pf growth 48h -22.6% and NS1 function inh 0.5%.
For O=C1CCCC2=C1C(c1ccccc1)CC(=O)N2c1ccccc1 (centres undefined) the results were Pf growth 96h 13.1µM*, AMA1-RON2 inh -3.5%, Sm TGR inh -2.5%, Pf growth 48h -12.9% and NS1 function inh 8.0%.
COc1cc(OC)cc(-c2c(C#Cc3ccsc3)c3cc(-c4ccc5cc[nH]c5c4)ccc3n2C)c1 was read as Pf growth 96h 1.85µM*, AMA1-RON2 inh -1.1%, Sm TGR inh 25.1µM* and Pf growth 48h inconclusive.
For COc1cc(C(Nc2ccccn2)c2ccc3ccc(C)nc3c2O)cc(OC)c1O (centres undefined) the results were Pf growth 96h -8.7%, AMA1-RON2 inh -10.2%, Sm TGR inh 0.355µM*, Pf growth 48h inconclusive and NS1 function inh inconclusive.
Screening COc1ccc(Cn2ccnc2SCC(=O)NC2CCCC2)cc1 returned Pf growth 96h -27.4%, AMA1-RON2 inh -7.5%, Sm TGR inh 0.0%, Pf growth 48h 0.0% and NS1 function inh 3.4%.
Screening O=C(O)c1cc(NC(=O)c2ccc(Cl)c([N+](=O)[O-])c2)cc(C(=O)O)c1 returned Pf growth 96h 51.7%, AMA1-RON2 inh -0.5%, Sm TGR inh -7.8% and Pf growth 48h 22.9%.
`CC(=O)Nc1ccc(N/C(=N\S(=O)(=O)c2ccccc2)c2ccccc2)cc1` gave Pf growth 96h inconclusive, AMA1-RON2 inh 8.6%, Sm TGR inh 3.1%, Pf growth 48h -6.0% and NS1 function inh -5.3%.
`COc1ccc(C2=NN(C(=O)CSc3nc(=O)n4cccc(C)c4n3)C(c3ccc(C)cc3)C2)cc1` (centres undefined) gave Pf growth 96h inconclusive, AMA1-RON2 inh -2.7%, Sm TGR inh -1.2% and Pf growth 48h 11.7µM*.
For CCn1c(SCC(=O)NCc2ccccc2)nc2ccccc2c1=O the results were Pf growth 96h 16.4%, AMA1-RON2 inh -0.2%, Sm TGR inh 5.5%, Pf growth 48h -1.5% and NS1 function inh -5.3%.
`Cc1oc(C(=O)O)cc1COc1ccc2c(C)cc(=O)oc2c1` gave Pf growth 96h 2.08µM*, AMA1-RON2 inh 9.6%, Sm TGR inh -14.3%, Pf growth 48h 3.1% and NS1 function inh 4.5%.
CCS(=O)(=O)c1ncc(Cl)c(C(=O)N(Cc2ccccc2)c2ccc(OC)cc2)n1 was read as Sm TGR inh 39.8µM*.
For O=[N+]([O-])c1ccc(NC(=S)NCc2ccc(F)cc2)cc1 the results were Pf growth 96h 4.15µM*, AMA1-RON2 inh 14.0%, Sm TGR inh inconclusive, Pf growth 48h inconclusive and NS1 function inh -130.4%.
Screening O=c1c([N+](=O)[O-])c(N2CCOCC2)c2ccccc2n1-c1ccccc1 returned Pf growth 96h 13.2%, AMA1-RON2 inh 0.0%, Sm TGR inh 1.2%[57.1 µM], Pf growth 48h -4.5% and NS1 function inh 0.5%.
`O=C(Nc1sc2c(c1C(=O)NCC1CCCO1)CCC2)c1cc(=O)c2cc(Cl)ccc2o1` (centres undefined) gave Sm TGR inh 6.4%.
Screening O=C(c1ccccc1F)c1cn(Cc2ccc(F)cc2)c2ccccc12 returned Pf growth 96h 7.38µM*, AMA1-RON2 inh -21.0%, Sm TGR inh -4.6%, Pf growth 48h -5.0% and NS1 function inh 2.8%.
Cc1ccccc1NC(=O)C1(NC(=O)c2cccc(N3C(=O)CSC3c3ccccc3)c2)CCCCC1 (centres undefined) was read as Pf growth 96h inconclusive, AMA1-RON2 inh -18.3%, Sm TGR inh -1.2%, Pf growth 48h 11.7µM* and NS1 function inh 8.0%.
Screening Cc1cccc2cc(C(c3nnnn3C(C)(C)C)N(Cc3ccco3)CC3CCCO3)c(=O)[nH]c12 (centres undefined) returned Pf growth 96h inconclusive, AMA1-RON2 inh -3.1%, Sm TGR inh -0.7%, Pf growth 48h 11.7µM* and NS1 function inh 8.0%.

Screens as filed in PubChem.
